Several values for one entry are separate records, joined by “and”; a condition that tells them apart may be missing. Identical values can stand only once. A number with no mark means an inactive call. Inconclusive results are not listed. Activity calls are given as the source filed them. Unless noted, calls follow the shape of the dose curve; as a rule, active = well fitted curve in the direction sought with a large enough effect; inconclusive = small, poorly fitted or top-dose-only effect, or another doubt; inactive = no such curve, though single readings can be large; an effect the other way counts as inactive or inconclusive.

Results on 25 compounds are retold here after PubChem BioAssay (NCATS).

For assay [1], the target named is Lysosomal acid glucosylceramidase (Homo sapiens) (UniProt P04062). The experiment in a line: Glucocerebrosidase-p2 (AID 348; in the data active = potency below about 10 µM; also: potency is read from the fitted curve at half-maximal effect). The note with it: purified GBA, blue fluorogenic substrate, 40 min. In a few lines:
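Normal human glucocerebrosidase (0.2 nM) with blue fluorogenic substrate (80 uM final) in citrate/phosphate pH 5.9 with 10mM sodium taurocholate, 0.01% tween-20; 40 min RT, NaOH/glycine stop; fluorescence Ex 365/Em 440; AC50 from a titration from 0.6 nM upwards.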

The target of assay [2] is Cytochrome P450 3A4 (Homo sapiens) (UniProt P08684). The assay can be described thus: qHTS Assay for Inhibitors and Substrates of Cytochrome P450 3A4 (AID 884). Also: nearly all actives have a fitted effect of over 50% in size. Also: potency is read from the fitted curve at half-maximal effect. The settings on record: recombinant CYP3A4, Luciferin-PPXE luminescence; series mostly up to 57.1 µM. The procedure, abridged: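 Luminescent readout of luciferin produced by CYP3A4 (20 nM) dealkylation of Luciferin-PPXE, 25 uM (its KM). NADPH-driven reaction ran 60 min at RT after 10 min compound preincubation; data scaled to 57 uM ketoconazole as 100% inhibition.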
Sequence of Cytochrome P450 3A4 (Homo sapiens) (P08684 whole entry, looked up): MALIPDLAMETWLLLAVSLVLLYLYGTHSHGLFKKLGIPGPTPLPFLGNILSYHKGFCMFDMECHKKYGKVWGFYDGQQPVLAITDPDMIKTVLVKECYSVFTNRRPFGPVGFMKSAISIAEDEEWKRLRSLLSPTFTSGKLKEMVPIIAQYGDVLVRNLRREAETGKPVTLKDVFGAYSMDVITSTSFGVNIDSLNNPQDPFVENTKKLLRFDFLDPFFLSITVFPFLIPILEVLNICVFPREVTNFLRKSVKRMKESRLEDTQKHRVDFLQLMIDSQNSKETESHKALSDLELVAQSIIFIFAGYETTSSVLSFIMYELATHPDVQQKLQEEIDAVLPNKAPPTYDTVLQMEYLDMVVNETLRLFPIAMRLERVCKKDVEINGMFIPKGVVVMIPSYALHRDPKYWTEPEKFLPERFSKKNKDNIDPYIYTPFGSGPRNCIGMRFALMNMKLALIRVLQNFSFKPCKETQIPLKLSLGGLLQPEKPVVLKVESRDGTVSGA
(In qHTS, concentration-response curves come from the screen itself.)

Assay [3] has the same target. The assay can be described thus: qHTS Assay for Activators of Cytochrome P450 3A4 (AID 885). Also: nearly all actives have a fitted effect of over 65% in size. Also: potency is read from the fitted curve at half-maximal effect. The settings on record: recombinant CYP3A4, Luciferin-PPXE luminescence, 60 min; series mostly up to 57.1 µM. In a few lines:
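Luminescent readout of luciferin formed from 25 uM Luciferin-PPXE (KM level) by 20 nM CYP3A4 in 200 mM KPO4, with 60 min NADPH-driven reaction at room temperature after 10 min compound exposure. Ketoconazole (57 uM) defined 100% inhibition.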

Assay [4] addresses Cytochrome P450 2C19 (Homo sapiens) (UniProt P33261). The experiment in a line: qHTS Assay for Inhibitors and Substrates of Cytochrome P450 2C19 (AID 899). Also: nearly all actives have a fitted effect of over 60% in size. Also: potency is read from the fitted curve at half-maximal effect. The settings on record: recombinant CYP2C19, luciferin-H EGE luminescence; series mostly up to 57.1 µM. The procedure, abridged:
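5nM enzyme + 10uM Luciferin-H EGE (=KM), 50mM KPO4; cpd pin-transferred, 10 min 37C; NADPH regen, 60 min 37C; stopped w/ luciferin detection reagent, 20 min; luminescence. Normalized to 57uM ketoconazole (AC100).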

Assay [5] is described as follows: Confirmation and Secondary Assay for Modulators of Hemoglobin Beta Chain Splicing at IVS2 705 locus (AID 930).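 Also: HeLa cells stably expressing the EGFP-705 splicing reporter; GFP fluorescence per well restored by corrected splicing of the IVS2-705 intron in EGFP; % of control where 0% means no effect.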 The settings on record: HeLa EGFP-705 splicing reporter, GFP fluorescence, 48 h; series mostly up to 38.3 µM. In a few lines:
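Assay measures total GFP intensity per well in HeLa EGFP-705 cells after 2 days with compound; mis-splicing normally truncates EGFP, so fluorescence indicates corrected splicing.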

Assay [6] has as its target Cytochrome P450 2D6 (Homo sapiens) (UniProt P10635). The experiment in a line: qHTS Assay for Inhibitors and Substrates of Cytochrome P450 2D6 (AID 891). Also: nearly all actives have a fitted effect of over 60% in size. Also: potency is read from the fitted curve at half-maximal effect. The note with it: recombinant CYP2D6, luciferin-ME EGE luminescence; series mostly up to 57.1 µM. The procedure, abridged: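 Luminescent read-out of luciferin formed by 5 nM human CYP2D6 demethylating 30 uM Luciferin-ME EGE (Km level) over 60 min at room temperature after NADPH regeneration addition. Data normalized to full inhibition by 1.43 uM quinidine.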

For assay [7], the target named is Cytochrome P450 2C9 (Homo sapiens) (UniProt P11712). The assay can be described thus: qHTS Assay for Inhibitors and Substrates of Cytochrome P450 2C9 (AID 883). Also: % is scaled to controls: 0 for no effect and ±100 for the full control effect; nearly all actives have a fitted effect of over 60% in size. The settings on record: recombinant CYP2C9, luciferin-H luminescence, 60 min; series mostly up to 57.1 µM. In a few lines: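 Inhibition of CYP2C9 is scored as loss of luminescence, with 57uM sulphaphenazole defining 100% inhibition. Substrate Luciferin-H is used at 100uM, equal to its KM; enzyme at 10nM in 25mM KPO4, 60 min at 37C with NADPH regeneration.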
Sequence of Cytochrome P450 2C9 (Homo sapiens) (P11712 whole entry, looked up): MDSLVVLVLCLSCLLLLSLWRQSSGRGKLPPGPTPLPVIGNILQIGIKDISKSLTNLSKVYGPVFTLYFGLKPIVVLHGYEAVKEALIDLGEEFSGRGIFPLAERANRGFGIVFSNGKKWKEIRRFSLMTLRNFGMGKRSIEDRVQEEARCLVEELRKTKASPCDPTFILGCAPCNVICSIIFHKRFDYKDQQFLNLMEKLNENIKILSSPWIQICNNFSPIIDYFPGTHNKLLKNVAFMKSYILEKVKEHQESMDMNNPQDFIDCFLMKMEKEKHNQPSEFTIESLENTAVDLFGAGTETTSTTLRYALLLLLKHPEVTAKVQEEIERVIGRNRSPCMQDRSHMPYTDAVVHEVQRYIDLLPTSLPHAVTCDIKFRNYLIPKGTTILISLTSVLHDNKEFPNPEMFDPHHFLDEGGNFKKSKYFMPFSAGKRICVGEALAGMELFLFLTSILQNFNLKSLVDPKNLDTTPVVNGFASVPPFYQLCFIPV

The nature of assay [8]: qHTS Assay for Identification of Small Molecule Agonists for Hypoxia Response Element Signaling Pathway (AID 914; active = well fitted activation curve with a large enough effect in the signal ratio, with a control signal flat, not every such curve was filed as active; the % refers to the signal ratio; also: % of control where 0% means no effect). The note with it: ME-180 (cervical carcinoma) HRE-bla reporter, beta-lactamase ratio, CoCl2, 17 h; activation: stronger effect = higher value. In a few lines:
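Compounds in a titration series were added to ME-180 reporter cells alongside an EC50 level of CoCl2. After 17 hours, beta-lactamase activity was read as the 460nm/530nm emission ratio of CCF4, giving AC50 values.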

For assay [9], the target named is Muscarinic acetylcholine receptor M1 (Rattus norvegicus) (UniProt P08482). The experiment in a line: qHTS Assay for Antagonists of Acetylcholine Muscarinic M1 Receptor: Kinetic Measurement of Intracellular Calcium Response (AID 943).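 Also: Fluo-4 calcium signal as peak divided by basal fluorescence over 4 min; nearly all actives have a fitted effect of over 75% in size.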 The settings on record: M1-expressing cells, kinetic intracellular calcium fluorescence; series mostly up to 35.3 µM. The procedure, abridged:
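Antagonism is measured as inhibition of the carbachol-evoked calcium rise in CHO cells transfected with rat M1. Cells are dye-loaded, exposed to compound for 10 min, then stimulated with 100 nM carbachol (EC80).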

Assay [10] shares this target. The assay can be described thus: qHTS Assay for Antagonists of Acetylcholine Muscarinic M1 Receptor: Measurement of IP-One Response (AID 944). Also: nearly all actives have a fitted effect of over 75% in size. The note with it: CHO-M1 cells, IP-One HTRF, antagonist mode; series mostly up to 46.1 µM. The procedure, abridged: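 Antagonist mode with rat M1 receptor transfected into CHO cells. Compound is added first for 10 min, carbachol at its EC80 follows for 30 min, and lysis reagents then allow TR-FRET detection of accumulated IP1.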

Assay [11] concerns the target Pyruvate kinase (Leishmania mexicana) (UniProt Q27686). The experiment in a line: qHTS Validation Assay for Activators of Leishmania Mexicana Pyruvate Kinase (AID 959). The settings on record: purified L. mexicana pyruvate kinase, enzyme activity. In a few lines:
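Pyruvate kinase activity of E451W LmPYK (0.2 nM) was followed as ATP output after 1 h at room temperature with 0.5 mM PEP and 0.1 mM ADP, detected by PKLight luminescence.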

Assay [12] is described as follows: qHTS Assay for Identification of Small Molecule Antagonists for NFkB Signaling Pathway (AID 895; active = well fitted inhibition curve with a large enough effect in the signal ratio, with a control signal flat, not every such curve was filed as active; the % refers to the signal ratio; also: potency is read from the fitted curve at half-maximal effect). The settings on record: NFkB beta-lactamase reporter cells, FRET ratio 460/530, stimulated with 10 pM TNF alpha; series mostly up to 38.3 µM. The procedure, abridged: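 Beta-lactamase reporter read-out (460 and 530 nm emission ratio, 405 nm excitation, 2 hrs substrate loading RT) after 5 hr stimulation with 10 pM TNF alpha in compound-treated NFkB-bla ME-180 cells in low-serum medium.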

The target in assay [13] is Alpha-galactosidase A (Homo sapiens) (UniProt P06280). The assay can be described thus: Counterscreen for Glucocerebrosidase Inhibitors: qHTS Assay for Human alpha-Galactosidase at pH 4.5 (AID 992). Also: 0% is about no effect. The note with it: purified enzyme, fluorogenic substrate; series mostly up to 76.9 µM. The procedure, abridged: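 Fluorogenic 1536-well qHTS at pH 4.5 (citrate, Tween-20): 2 nM enzyme, 80 uM 4-MU-alpha-galactoside, 20 min room temperature, NaOH/glycine stop. Titration 0.7 nM to 77 uM, data normalized to no-enzyme and full-activity controls, Hill-fitted AC50.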
Sequence of Alpha-galactosidase A (Homo sapiens) (P06280 whole entry, looked up): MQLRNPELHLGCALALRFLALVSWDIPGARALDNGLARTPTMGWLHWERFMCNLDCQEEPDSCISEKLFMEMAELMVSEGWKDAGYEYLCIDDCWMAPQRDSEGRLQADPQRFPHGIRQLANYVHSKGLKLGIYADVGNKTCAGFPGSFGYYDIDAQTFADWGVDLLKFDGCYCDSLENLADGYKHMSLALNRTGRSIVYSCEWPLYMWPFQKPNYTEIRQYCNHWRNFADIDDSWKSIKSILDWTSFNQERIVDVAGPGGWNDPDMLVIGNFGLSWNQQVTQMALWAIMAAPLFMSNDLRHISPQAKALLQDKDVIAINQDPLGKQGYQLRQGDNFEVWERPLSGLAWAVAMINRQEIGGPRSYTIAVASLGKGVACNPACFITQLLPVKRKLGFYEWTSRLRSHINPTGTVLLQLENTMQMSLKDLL

Sequence of Cytochrome P450 2D6 (Homo sapiens) (P10635 whole entry, looked up): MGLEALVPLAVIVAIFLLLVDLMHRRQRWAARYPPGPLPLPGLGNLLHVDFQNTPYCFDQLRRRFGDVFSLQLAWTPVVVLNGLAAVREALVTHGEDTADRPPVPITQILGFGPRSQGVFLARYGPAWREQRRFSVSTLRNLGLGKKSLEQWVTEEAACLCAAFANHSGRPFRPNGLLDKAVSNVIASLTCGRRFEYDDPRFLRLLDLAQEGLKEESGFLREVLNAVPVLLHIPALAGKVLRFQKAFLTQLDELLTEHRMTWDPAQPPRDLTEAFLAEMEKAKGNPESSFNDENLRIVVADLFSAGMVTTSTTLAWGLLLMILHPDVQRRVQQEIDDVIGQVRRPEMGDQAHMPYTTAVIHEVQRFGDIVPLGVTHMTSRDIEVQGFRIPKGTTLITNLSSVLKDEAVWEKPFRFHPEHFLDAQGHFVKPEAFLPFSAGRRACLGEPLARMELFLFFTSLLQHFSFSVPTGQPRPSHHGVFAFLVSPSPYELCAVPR
Sequence of Cytochrome P450 2C19 (Homo sapiens) (P33261 whole entry, looked up): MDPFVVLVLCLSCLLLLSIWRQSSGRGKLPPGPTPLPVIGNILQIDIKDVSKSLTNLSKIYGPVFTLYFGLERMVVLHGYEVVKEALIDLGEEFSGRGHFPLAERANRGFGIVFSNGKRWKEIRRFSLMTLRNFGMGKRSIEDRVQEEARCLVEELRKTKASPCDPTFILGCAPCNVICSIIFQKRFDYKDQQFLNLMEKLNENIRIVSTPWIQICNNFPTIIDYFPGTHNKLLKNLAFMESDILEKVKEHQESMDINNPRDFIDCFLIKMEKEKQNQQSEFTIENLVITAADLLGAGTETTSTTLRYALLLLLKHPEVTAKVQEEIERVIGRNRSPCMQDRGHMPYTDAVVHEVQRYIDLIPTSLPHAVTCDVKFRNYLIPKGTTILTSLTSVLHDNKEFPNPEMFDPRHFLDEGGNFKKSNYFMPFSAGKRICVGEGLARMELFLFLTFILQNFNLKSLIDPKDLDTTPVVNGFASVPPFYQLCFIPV
Sequence of Lysosomal acid glucosylceramidase (Homo sapiens) (P04062 whole entry, looked up): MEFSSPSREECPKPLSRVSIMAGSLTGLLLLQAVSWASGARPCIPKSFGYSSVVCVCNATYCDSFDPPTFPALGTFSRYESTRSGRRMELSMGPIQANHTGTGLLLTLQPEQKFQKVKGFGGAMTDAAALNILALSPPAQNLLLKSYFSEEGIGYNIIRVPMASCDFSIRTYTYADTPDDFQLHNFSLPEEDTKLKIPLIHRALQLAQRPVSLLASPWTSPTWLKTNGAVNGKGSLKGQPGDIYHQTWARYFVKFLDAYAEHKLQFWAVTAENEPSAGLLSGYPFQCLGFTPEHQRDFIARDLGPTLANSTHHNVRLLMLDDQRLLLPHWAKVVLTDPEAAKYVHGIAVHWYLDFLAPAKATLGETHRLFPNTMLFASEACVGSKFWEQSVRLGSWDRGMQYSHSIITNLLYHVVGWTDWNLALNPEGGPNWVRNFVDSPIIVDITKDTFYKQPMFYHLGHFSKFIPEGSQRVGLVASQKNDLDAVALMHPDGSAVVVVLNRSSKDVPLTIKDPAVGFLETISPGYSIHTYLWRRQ
Sequence of Muscarinic acetylcholine receptor M1 (Rattus norvegicus) (P08482 whole entry, looked up): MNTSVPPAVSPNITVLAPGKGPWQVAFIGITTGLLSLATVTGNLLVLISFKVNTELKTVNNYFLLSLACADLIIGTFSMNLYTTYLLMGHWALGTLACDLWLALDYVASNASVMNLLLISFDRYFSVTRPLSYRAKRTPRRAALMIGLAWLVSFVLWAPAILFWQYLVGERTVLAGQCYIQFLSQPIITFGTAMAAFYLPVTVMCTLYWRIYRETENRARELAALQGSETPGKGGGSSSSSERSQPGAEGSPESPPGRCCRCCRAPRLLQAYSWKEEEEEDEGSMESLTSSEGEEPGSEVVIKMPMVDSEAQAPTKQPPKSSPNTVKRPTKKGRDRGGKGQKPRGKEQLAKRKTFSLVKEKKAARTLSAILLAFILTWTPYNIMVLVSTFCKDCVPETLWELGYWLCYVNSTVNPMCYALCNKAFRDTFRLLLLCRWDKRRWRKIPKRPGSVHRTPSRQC
Sequence of Pyruvate kinase (Leishmania mexicana) (Q27686 2-499 E452W): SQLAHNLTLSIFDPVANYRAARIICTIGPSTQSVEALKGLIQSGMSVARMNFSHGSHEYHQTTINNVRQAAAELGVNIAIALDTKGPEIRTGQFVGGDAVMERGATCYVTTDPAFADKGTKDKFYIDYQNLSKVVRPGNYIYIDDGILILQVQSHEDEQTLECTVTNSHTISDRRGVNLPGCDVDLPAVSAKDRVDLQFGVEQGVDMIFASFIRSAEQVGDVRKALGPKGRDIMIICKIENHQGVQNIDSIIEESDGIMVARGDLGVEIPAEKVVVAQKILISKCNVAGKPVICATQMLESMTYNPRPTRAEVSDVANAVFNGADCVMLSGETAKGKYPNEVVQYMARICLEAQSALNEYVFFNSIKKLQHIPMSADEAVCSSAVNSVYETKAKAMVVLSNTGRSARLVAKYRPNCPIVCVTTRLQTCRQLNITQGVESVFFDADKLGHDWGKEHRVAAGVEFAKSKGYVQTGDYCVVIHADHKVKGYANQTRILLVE

As to `CN(C)c1ccc(-c2ccc3ncnc(NCc4ccccc4)c3c2)cc1`, the Potency in assay [1] was over 11.4 µM; in assay [2], 2.51 µM (active); in assay [4], 7.94 µM (active). The Potency entry in assay [3] is “inactive”. In addition, the result in assay [5] was inactive.
As for `N#Cc1ccc(CN2CCCC3(CCNCC3)C2)cc1`, the Potency in assay [1] is over 11.4 µM.
As to `N#Cc1ccc(CN2CCCC3(CCN(C(=O)c4cc(C(F)(F)F)cc(C(F)(F)F)c4)CC3)C2)cc1`, the Potency in assay [1] is over 11.4 µM.
For the compound `O=C(Nc1cccc(F)c1)N1CCC2(CC1)CCN(C(=O)c1cc(C(F)(F)F)cc(C(F)(F)F)c1)CC2`, in assay [1], the Potency was over 11.4 µM.
As to `C[C@@]12CCC(=O)C=C1CC[C@H]1[C@H]3CC[C@](O)(C(=O)CO)[C@]3(C)CC(=O)[C@@H]12`, the Potency result in [6] and in assay [4] was “inactive” in each case.
On to `O=C(O)/C=C\c1ccc(O)c(O)c1`, for which the Potency entry in assay [7], in assay [6] and in assay [4] was “inactive” throughout.
For the compound `CC(=O)OCC1=C(C(=O)O)N2C(=O)[C@@H](NC(=O)Cc3cccs3)[C@@H]2SC1`, the Potency result in assay [3], in assay [9] and in assay [10] was “inactive” throughout. Besides, the activation in assay [8] is -3.21% and -0.503%. In addition, the Potency in assay [11] is 25.1 µM (active).
For `N[C@H](C(=O)N[C@@H]1C(=O)N2C(C(=O)O)=C(Cl)CS[C@@H]12)c1ccccc1`, the Potency entry in assay [3], in assay [12] and in [9] was “inactive” in each case.
For the compound `c1ccc([C@@H]2CN3CCSC3=N2)cc1`, in assay [10], the Potency result is “inactive”.
For `CN1Cc2c(N)cccc2[C@H](c2ccccc2)C1`, the Potency entry in assay [3] and in assay [10] was “inactive” throughout. Besides, the Potency in assay [6] is 6.31 µM (active).
As for `CC(C)(Oc1ccc([C@@H]2CC2(Cl)Cl)cc1)C(=O)O`, in assay [12], the Potency entry is “inactive”. In assay [8], the activation is -18.9%.
Take `CC(=O)[C@@H]1CC[C@@H]2[C@@H]3CCC4=CC(=O)CC[C@@]4(C)[C@H]3CC[C@]21C`: the Potency entry in assay [2] and in [6] was “inactive” each time.
Consider `C=CCc1ccccc1OC[C@H](O)CNC(C)C`, for which the Potency is 6.31 µM (active) in assay [6] and 3.16 µM (active) in [12]. In addition, in [10], the Potency entry is “inactive”.
Regarding `CC(=O)OCC1=C(C(=O)O)N2C(=O)[C@@H](NC(=O)CSc3ccncc3)[C@@H]2SC1`, the Potency result in assay [3], in assay [12], in assay [9] and in assay [10] was “inactive” in each case. Further, the Potency in assay [11] was 15.8 µM (active).
For `O=C(C1CCCCC1)N1CC(=O)N2CCc3ccccc3[C@@H]2C1`, the Potency result in assay [7] and in [6] was “inactive” in each case.
On to `COc1cc(=O)n(C)c2c(OC[C@@H](O)C(C)(C)O)cccc12`, for which the Potency entry in [3], in assay [6], in assay [4], in assay [9] and in [10] was “inactive” throughout. For the same compound, in assay [13], the compound was classed as inactive.
Turning to `CC(C)NC[C@H](O)c1cc(O)cc(O)c1`, the call in assay [13] was inactive.
In the case of `C[C@@](N)(Cc1ccc(O)c(O)c1)C(=O)O`, the Potency entry in assay [3], in [6] and in [4] was “inactive” in each case. Moreover, the call in assay [5] was inactive.
In the case of `C[C@@H](CCc1ccccc1)NC[C@H](O)c1ccc(O)c(C(N)=O)c1`, the Potency in assay [6] was 3.98 µM (active) and 2 µM (active). Moreover, in assay [10], the Potency result is “inactive”.
Take `CN(C)[C@@H]1C(=O)C(C(N)=O)=C(O)[C@]2(O)C(=O)C3=C(O)c4c(O)ccc(Cl)c4[C@H](O)[C@H]3C[C@@H]12`: the Potency entry in assay [7], in assay [12], in assay [9] and in assay [10] was “inactive” throughout.
`C[C@@]12CCC(=O)C=C1CC[C@@H]1[C@@H]2[C@H](O)C[C@]2(C)[C@@H]1CC[C@]2(O)C(=O)CO`: the Potency entry in assay [6] and in assay [4] was “inactive” throughout.
Regarding `O=C(O)CNC(=O)[C@@H](CS)Cc1ccccc1`, the Potency result in assay [12] and in assay [9] was “inactive” in each case.
In the case of `O=C(c1ccccc1)c1ccc2n1CC[C@H]2C(=O)O`, the Potency result in assay [10] was “inactive”.
On to `CC[C@]1(C)CC(=O)NC1=O`, for which the Potency result in assay [12] was “inactive”.
With `CC(=O)O[C@]1(C(C)=O)CC[C@@H]2[C@@H]3C=C(Cl)C4=CC(=O)[C@H]5C[C@@H]5[C@]4(C)[C@H]3CC[C@]21C`, the Potency result in [2] was “inactive”. In addition, the Potency in [3] is 3.16 µM (active) and 10 µM (active).
